Laboratory results as given in PubChem BioAssay (NCATS).
Where “and” joins values, the source holds several entries; their conditions need not be identical. Identical values can stand only once. Inconclusive results are not listed. The source holds several records for some structures; these can differ, active in one and inactive in another. Calls of active or inactive are those of the source. The call rests on the fitted dose curve; in most records, active means well fitted curve in the direction sought with a large enough effect; inconclusive means small, poorly fitted or top-dose-only effect, or another doubt; inactive means no such curve, though single readings can be large; an effect the other way counts as inactive or inconclusive.

Key:
AA1029 = experiment: qHTS profiling for inhibitors of Plasmodium falciparum proliferation (AID 504749); further: nearly all actives have a fitted effect of over 60% in size; further: potency means the concentration at half of the fitted maximal effect; details: P. falciparum in erythrocytes, SYBR Green DNA, 72 h; series mostly up to 28.7 µM
In short: (§1)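 SYBR Green fluorescence of parasite DNA, read after lysis and overnight dark incubation, measured growth over 72 h in erythrocyte culture at 0.3% parasitemia and 2.5% hematocrit. Data normalised to DMSO and 0.29 uM artemisinin, with plate-drift correction.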

AS120 = experiment: as above; details: P. falciparum in erythrocytes, SYBR Green DNA, 72 h; series mostly up to 28.7 µM
In short: as §1

ATS189 = experiment: as above; details: P. falciparum in erythrocytes, SYBR Green DNA, 72 h; series mostly up to 28.7 µM
In short: as §1

CP185 = experiment: as above; details: P. falciparum in erythrocytes, SYBR Green DNA, 72 h; series mostly up to 28.7 µM
In short: as §1

CP194 = experiment: as above; details: P. falciparum in erythrocytes, SYBR Green DNA, 72 h; series mostly up to 28.7 µM
In short: as §1

CP237 = experiment: as above; details: P. falciparum in erythrocytes, SYBR Green DNA, 72 h; series mostly up to 28.7 µM
In short: as §1

CP252 = experiment: as above; details: P. falciparum in erythrocytes, SYBR Green DNA, 72 h; series mostly up to 28.7 µM
In short: as §1

CP256 = experiment: as above; details: P. falciparum in erythrocytes, SYBR Green DNA, 72 h; series mostly up to 28.7 µM
In short: as §1

CP265 = experiment: as above; details: P. falciparum in erythrocytes, SYBR Green DNA, 72 h; series mostly up to 28.7 µM
In short: as §1

CP266 = experiment: as above; details: P. falciparum in erythrocytes, SYBR Green DNA, 72 h; series mostly up to 28.7 µM
In short: as §1

ECU = experiment: as above; details: P. falciparum in erythrocytes, SYBR Green DNA, 72 h; series mostly up to 28.7 µM
In short: as §1

HB3 = experiment: as above; details: P. falciparum in erythrocytes, SYBR Green DNA, 72 h; series mostly up to 28.7 µM
In short: as §1

PC15 = experiment: as above; details: P. falciparum in erythrocytes, SYBR Green DNA, 72 h; series mostly up to 28.7 µM
In short: as §1

TAB109 = experiment: as above; details: P. falciparum in erythrocytes, SYBR Green DNA, 72 h; series mostly up to 28.7 µM
In short: as §1

[1] = S16 Schwann cell viability assay (CellTiter-Glo assay) (AID 624031);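 further: cellular ATP luminescence as a viability measure; nearly all actives have a fitted effect of over 70% in size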
In short: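 This viability control uses native rat S16 Schwann cells grown in DMEM plus 10% FBS. After a 24 h compound treatment at 37 °C, CellTiter-Glo luminescence reports ATP content, scaled against DMSO-treated and cell-free wells.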

CP203 = experiment: qHTS profiling for inhibitors of Plasmodium falciparum proliferation (AID 504749); further: nearly all actives have a fitted effect of over 60% in size; further: potency means the concentration at half of the fitted maximal effect; details: P. falciparum in erythrocytes, SYBR Green DNA, 72 h; series mostly up to 28.7 µM
In short: as §1

CP215 = experiment: as above; details: P. falciparum in erythrocytes, SYBR Green DNA, 72 h; series mostly up to 28.7 µM
In short: as §1

CP268 = experiment: as above; details: P. falciparum in erythrocytes, SYBR Green DNA, 72 h; series mostly up to 28.7 µM
In short: as §1

CP305 = experiment: as above; details: P. falciparum in erythrocytes, SYBR Green DNA, 72 h; series mostly up to 28.7 µM
In short: as §1

CP297 = experiment: as above; details: P. falciparum in erythrocytes, SYBR Green DNA, 72 h; series mostly up to 28.7 µM
In short: as §1

Measured: Potency

CC(=O)C1(O)Cc2c(O)c3c(c(O)c2C(OC2CC(N)C(O)C(C)O2)C1)C(=O)c1c(O)cccc1C3=O (configuration not stated)
active: AA1029 5.01 µM | AS120 4.47 µM | ATS189 8.91 µM | CP185 7.94 µM | CP194 12 µM | CP237 2.82 µM | CP252 8.91 µM | CP256 10 µM | CP265 10 µM | CP266 15.1 µM | ECU 8.91 µM | HB3 6.31 µM | PC15 11.2 µM | TAB109 5.62 µM

C=C1NC(=O)c2cc(CN(C)c3ccc(C(=O)N[C@@H](CCC(=O)O)C(=O)O)s3)ccc2N1
not listed: CP237 | CP297
inactive: all other assays above

N#C/C(=C1/SCC(c2ccccc2Cl)S1)n1ccnc1 (configuration not stated)
not listed: AS120 | CP266 | ECU | CP215 | CP297
inactive: all other assays above

Nc1nc2[nH]cc(CCc3ccc(C(=O)NC(CCC(=O)O)C(=O)O)cc3)c2c(=O)[nH]1 (configuration not stated)
inactive: [1]
active: ATS189 0.224 µM | CP194 3.79 µM | CP215 0.601 µM | CP237 0.0794 µM | CP252 0.158 µM | CP256 0.224 µM | CP297 0.239 µM | ECU 0.199 µM | HB3 0.0708 µM | TAB109 11.2 µM

CC(=O)OC1C([N+]2(C)CCCCC2)C[C@H]2C3CC[C@H]4C[C@H](OC(C)=O)C([N+]5(C)CCCCC5)CC4(C)C3CCC12C (some centres not stated)
active: CP297 6.01 µM
not listed: CP194 | CP266 | CP203 | CP215 | CP268 | CP305
inactive: all other assays above

CC[C@@]1(O)CC2CN(CCc3c([nH]c4ccccc34)[C@](C(=O)OC)(c3cc4c(cc3OC)N(C)C3[C@@](O)(C(=O)OC)C(OC(C)=O)[C@]5(CC)C=CCN6CC[C@@]43C65)C2)C1 (some centres not stated)
active: AA1029 3.16 µM | AS120 2.82 µM | ATS189 3.98 µM | CP185 2.24 µM | CP194 3.79 µM | CP203 3.01 µM | CP215 3.38 µM | CP237 0.794 µM | CP252 3.55 µM | CP256 3.16 µM | CP265 2.24 µM | CP297 2.39 µM | CP305 3.79 µM | ECU 2.51 µM | TAB109 3.16 µM
inactive: [1]

CC(=O)CC(c1ccccc1)C1C(=O)Oc2ccccc2C1=O (configuration not stated)
inactive: all assays above

CC(CN1CC(=O)NC(=O)C1)N1CC(=O)NC(=O)C1 (configuration not stated)
not listed: CP215
inactive: all other assays above

CCCSS/C(CCO)=C(/C)N(C=O)Cc1cnc(C)nc1N
not listed: [1]
inactive: all other assays above

C[C@@H]1CCN(C(=O)[C@H](CCCNC(=N)N)NS(=O)(=O)c2cccc3c2NC[C@H](C)C3)[C@@H](C(=O)O)C1
not listed: CP203
inactive: all other assays above

OC[C@@H](O)C(O[C@@H]1O[C@@H](CO)[C@H](O)[C@H](O)[C@H]1O)[C@H](O)[C@@H](O)CO (some centres not stated)
inactive: all assays above

CCOC(=O)C(CCc1ccccc1)NC(C)C(=O)N1Cc2cc(OC)c(OC)cc2CC1C(=O)O (configuration not stated)
active: AS120 5.01 µM | CP297 10.7 µM | ECU 5.01 µM | PC15 10 µM
not listed: AA1029 | CP194 | HB3
inactive: all other assays above

CC(C)C(=O)OCC(=O)[C@@]12OC(C3CCCCC3)O[C@@H]1CC1C3CCC4=CC(=O)C=C[C@]4(C)C3[C@@H](O)C[C@@]12C (some centres not stated)
active: AA1029 0.891 µM | AS120 0.794 µM | ATS189 0.891 µM | CP185 0.794 µM | CP237 1.41 µM | CP252 1 µM | CP256 1.12 µM | CP265 1 µM | CP266 1.35 µM | CP305 0.849 µM | ECU 1.12 µM | HB3 1.12 µM | PC15 1.58 µM | TAB109 0.708 µM

CC(=O)O[C@]1(C(C)=O)CCC2C3CCC4=CC(=O)CCC4(C)C3(F)C(O)CC21C (some centres not stated)
inactive: all assays above

CCCCCOC(=O)Nc1nc(=O)n(C2O[C@H](C)[C@@H](O)[C@@H]2O)cc1F (some centres not stated)
not listed: CP237 | CP256
inactive: all other assays above

C[C@@H](O)[C@@H]1C(=O)N2C(C(=O)O)=C([C@H]3CCCO3)S[C@H]12
inactive: all assays above

NC(CSSCC(N)C(=O)O)C(=O)O (configuration not stated)
inactive: all assays above

CNC1=CN(O)C(c2ccccc2)=c2cc(Cl)ccc2=N1
11.2 µM (active) and inactive: AS120
inactive: [1] | CP237 | CP256 | HB3 | PC15
active: ATS189 4.47 µM | CP194 4.26 µM | CP203 4.26 µM | CP215 4.26 µM and 10.7 µM | CP252 8.91 µM | CP265 6.31 µM | CP266 4.78 µM | CP268 4.26 µM | CP297 4.26 µM | CP305 1.69 µM | TAB109 3.55 µM

CCCC(=O)Nc1c(I)cc(I)c(C[C@H](CC)C(=O)O)c1I
inactive: all assays above

CCN(CC)C(=O)[C@@]1(c2ccccc2)C[C@@H]1CN
not listed: TAB109
inactive: all other assays above

COc1ccc2cc1Oc1cc3c(cc1OC)CC[N+](C)(C)C3Cc1ccc(cc1)Oc1c(OC)c(OC)cc3c1C(C2)[N+](C)(C)CC3 (configuration not stated)
not listed: CP266
inactive: all other assays above

COc1cc(/C=C2\CCC/C(=C\c3ccc(O)c(OC)c3)C2=O)ccc1O
inactive: [1]
active: AA1029 12.6 µM | AS120 8.91 µM | CP185 11.2 µM | CP215 15.1 µM | CP237 14.1 µM | CP265 14.1 µM | CP297 13.5 µM | ECU 11.2 µM | HB3 12.6 µM | PC15 12.6 µM | TAB109 12.6 µM

O=C(O)Cc1sc(-c2ccc(Cl)cc2)nc1-c1ccccc1
not listed: CP215
inactive: all other assays above

CO/N=C(/C(=O)N[C@@H]1C(=O)N2C(C(=O)O)=C(CSc3nnnn3C)CS[C@H]12)c1csc(N)n1
not listed: CP266 | CP203
inactive: all other assays above

CC1CN(c2c(F)c(N)c3c(=O)c(C(=O)O)cn(C4CC4)c3c2F)CC(C)N1 (configuration not stated)
inactive: all assays above

CCCCC(=O)OC1CCC2C3CCc4cc(O)ccc4C3CC[C@]12C (some centres not stated)
not listed: AS120 | ATS189 | CP256 | PC15 | [1] | CP297
inactive: all other assays above
